Records with an inconclusive call do not appear. Active and inactive are the calls of the source. Calls come from the whole dose curve; as a rule, active = well fitted inhibition curve with a large enough effect; inconclusive = small, poorly fitted or top-dose-only effect; inactive = flat fitted curve, though single readings scatter.
molecular target: Aldehyde dehydrogenase, mitochondrial (Homo sapiens) (UniProt P05091); test: qHTS for Inhibitors of the Aldehyde Dehydrogenase Family (ALDH2) Primary screen (AID 2061308); details: ALDH2 enzyme inhibition qHTS, 1536-well; series mostly up to 56 µM; activity change, negative = inhibition: at the top concentration;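 note: plate controls were vehicle for no effect and reference inhibitor for full effect; nearly all actives have a fitted effect of over 55% in size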

SMILES | activity change, negative = inhibition
Cc1nc(C)c(-c2ccc3ncnc(NCCc4cnc[nH]4)c3c2)s1 | -6.43% (inactive)
Cc1nc(N2CCOCC2)c2nc(-c3ccccc3)n(CCN3CCCC3)c2n1 | 7.05% (inactive)
CCCCNc1nc(C)nc2c1nc(-c1ccccc1)n2C(C)CCCN(CC)CC (stereo unspecified) | 8.45% (inactive)
CC1=C(C(=O)n2ccc3ccccc32)C(c2ccccc2Br)N=C(Nc2nc3ccccc3o2)N1 (stereo unspecified) | -7.43% (inactive)
N#Cc1cc(NC(=O)Nc2nnc(-c3ccncc3)s2)ccc1-c1ccc[nH]1 | 8.45% (inactive)
O=C(Cc1ccc(Cl)c(Cl)c1)Nc1ccc([S+](=O)([O-])Nc2ccccn2)cc1 | -5.87% (inactive)
N[C@H](Cc1ccccc1)C(=O)Nc1ccc(Cl)cc1C(=O)c1ccc[nH]1 | -2.48% (inactive)
COc1ccc(C(=O)Oc2ccc(-c3nc4ccccc4[nH]3)cc2)cc1OC | 7.86% (inactive)
CCOC(=O)c1cccc(NC(=O)Nc2nnc(-c3ccncc3)s2)c1 | -0.112% (inactive)
CCOc1ccc(COc2ccc(-c3nc4ccccc4[nH]3)cc2)cc1 | -5.4% (inactive)
COC(=O)[C@@H]1C2CC3c4[nH]c5ccccc5c4CCN3CC2CC[C@@H]1O (stereo partly specified) | 0% (inactive)
C=C1CC2OC(=O)C(=C)C2C(OC(=O)/C(C)=C\C)CC2(C)OC1=CC2=O (stereo unspecified) | 4.58% (inactive)
C[C@@H]1CN(S(=O)(=O)c2ccc3c(c2)OCCO3)CCN1S(=O)(=O)c1c(F)cccc1F | 2.59% (inactive)
Cc1nc(-c2ccccc2)oc1-c1ccc2ncnc(NCCc3cnc[nH]3)c2c1 | 3.13% (inactive)
Cc1ccnc(NC(=S)N[C@H]2CCN(c3cccc(C(F)(F)F)c3)C2)c1 | -10.2% (inactive)
CCOC(=O)c1ccc(-n2cnc3cc(C(=O)N4CCCCC4)ccc32)cc1 | 58.3% (inactive)
